Data taken from the supplement of paper PMC10849652.
Of roughly 8,800 targets only a part is listed; those with a hit were picked by preference. About 0.5% of all pairs of compound and target were hits.

Columns and labels:
Assay in all cases: log2 fold change, soluble protein after heating vs DMSO (PISA); higher = thermal stabilisation; K562 lysate, 10 uM; active = over 0.2 and 3.5 SD of the protein, either way, in both replicates (recomputed)
lapatinib = compound: CS(=O)(=O)CCNCc1ccc(-c2ccc3ncnc(Nc4ccc(OCc5cccc(F)c5)c(Cl)c4)c3c2)o1 [lapatinib]
How it was run: (§1)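 K562 pellets were dounce-homogenised in PBS pH 7.4 containing 1 mM MgCl2, and the crude extract, at 1 mg/mL protein, was exposed to 10 μM compound for 30 min. Aliquots were heated for 3 min across 48°C-58°C, pooled, brought to 0.5% NP-40 at 4°C and spun at 21,000xg for 90 min, with the supernatant taken as soluble protein. TMTpro 16plex LC-MS/MS with equalised channel sums quantified that protein. Values are log-two fold changes in thermal stability relative to solvent controls, taken from duplicates.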

pictilisib = compound: CS(=O)(=O)N1CCN(Cc2cc3nc(-c4cccc5[nH]ncc45)nc(N4CCOCC4)c3s2)CC1 [pictilisib]
How it was run: as §1

crizotinib = compound: C[C@@H](Oc1cc(-c2cnn(C3CCNCC3)c2)cnc1N)c1c(Cl)ccc(F)c1Cl [crizotinib]
How it was run: as §1

[1] = compound: C[C@H](C1=CC=C(C=C1)C(=O)NC2=C3C=CNC3=NC=C2)N
How it was run: as §1

duvelisib = compound: C[C@H](Nc1ncnc2nc[nH]c12)c1cc2cccc(Cl)c2c(=O)n1-c1ccccc1 [duvelisib]
How it was run: as §1

gandotinib = compound: Cc1cc(Nc2cc(CN3CCOCC3)c3nc(C)c(Cc4ccc(Cl)cc4F)n3n2)n[nH]1 [gandotinib]
How it was run: as §1

tozasertib = compound: Cc1cc(Nc2cc(N3CCN(C)CC3)nc(Sc3ccc(NC(=O)C4CC4)cc3)n2)n[nH]1 [tozasertib]
How it was run: as §1

doramapimod = compound: Cc1ccc(-n2nc(C(C)(C)C)cc2NC(=O)Nc2ccc(OCCN3CCOCC3)c3ccccc23)cc1 [doramapimod]
How it was run: as §1

bafetinib = compound: Cc1ccc(NC(=O)c2ccc(CN3CC[C@H](N(C)C)C3)c(C(F)(F)F)c2)cc1Nc1nccc(-c2cncnc2)n1 [bafetinib]
How it was run: as §1

[2] = compound: Cc1cccc(CC(=O)N2CCc3c2ccc(-c2cn(C)c4ncnc(N)c24)c3F)n1
How it was run: as §1

nilotinib = compound: Cc1cn(-c2cc(NC(=O)c3ccc(C)c(Nc4nccc(-c5cccnc5)n4)c3)cc(C(F)(F)F)c2)cn1 [nilotinib]
How it was run: as §1

[3] = compound: Cc1nc(Nc2n[nH]c3c2CN(C(=O)N[C@H](CN(C)C)c2ccccc2)C3(C)C)c2sccc2n1
How it was run: as §1

dasatinib = compound: Cc1nc(Nc2ncc(C(=O)Nc3c(C)cccc3Cl)s2)cc(N2CCN(CCO)CC2)n1 [dasatinib]
How it was run: as §1

[4] = compound: Cc1ncc(-c2ccnc(Nc3ccc(S(C)(=O)=O)cc3)n2)n1C(C)C
How it was run: as §1

[5] = compound: Cn1cc(-c2ccc3c(c2)CCN3C(=O)Cc2cccc(C(F)(F)F)c2)c2c(N)ncnc21
How it was run: as §1

quisinostat = compound: Cn1cc(CNCC2CCN(c3ncc(C(=O)NO)cn3)CC2)c2ccccc21 [quisinostat]
How it was run: as §1

tipifarnib = compound: Cn1cncc1[C@@](N)(c1ccc(Cl)cc1)c1ccc2c(c1)c(-c1cccc(Cl)c1)cc(=O)n2C [tipifarnib]
How it was run: as §1

[6] = compound: NC(=O)Nc1cc(-c2cccc(F)c2)sc1C(=O)N[C@H]1CCCNC1
How it was run: as §1

[7] = compound: NC(=O)c1cnc(N[C@@H]2CCCC[C@@H]2N)nc1Nc1cccc(-n2nccn2)c1
How it was run: as §1

[8] = compound: NC1(c2ccc(-c3nc4ccn5c(=O)[nH]nc5c4cc3-c3ccccc3)cc2)CCC1
How it was run: as §1

Measured: log2 fold change

TUBGCP2 isoform 4 (UniProt Q9BSJ2)
inactive: lapatinib -0.008 | pictilisib -0.029 | crizotinib -0.119 | [1] 0.08 | duvelisib -0.001 | gandotinib -0.087 | tozasertib 0.002 | doramapimod 0.033 | bafetinib 0.002 | [2] 0.009 | nilotinib -0.016 | [3] 0.012 | dasatinib -0.058 | [4] 0.012 | [5] 0.064 | quisinostat -0.091 | tipifarnib -0.001 | [6] 0.037 | [7] 0 | [8] -0.016

TCF3 (UniProt P15923)
UniProt P15923, sequence (P15923 whole entry, looked up): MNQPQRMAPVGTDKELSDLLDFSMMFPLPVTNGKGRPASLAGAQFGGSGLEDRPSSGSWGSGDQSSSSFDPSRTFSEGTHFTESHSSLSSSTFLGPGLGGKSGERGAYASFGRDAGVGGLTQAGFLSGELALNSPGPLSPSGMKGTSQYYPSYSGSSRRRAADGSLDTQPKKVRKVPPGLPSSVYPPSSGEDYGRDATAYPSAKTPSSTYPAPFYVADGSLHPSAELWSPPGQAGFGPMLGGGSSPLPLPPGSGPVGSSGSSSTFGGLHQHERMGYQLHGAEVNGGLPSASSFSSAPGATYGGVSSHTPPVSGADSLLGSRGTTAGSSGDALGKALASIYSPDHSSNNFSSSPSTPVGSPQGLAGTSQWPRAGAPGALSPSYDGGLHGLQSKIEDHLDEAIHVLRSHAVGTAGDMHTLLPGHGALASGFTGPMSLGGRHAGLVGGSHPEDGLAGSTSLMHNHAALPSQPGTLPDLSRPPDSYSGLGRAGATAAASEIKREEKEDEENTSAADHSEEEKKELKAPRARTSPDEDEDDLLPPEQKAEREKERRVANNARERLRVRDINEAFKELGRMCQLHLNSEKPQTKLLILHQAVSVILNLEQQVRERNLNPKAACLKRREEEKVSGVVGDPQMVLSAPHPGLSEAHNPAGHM
active: duvelisib 0.22
inactive: lapatinib 0.014 | pictilisib 0.014 | crizotinib 0.066 | [1] -0.042 | gandotinib 0.053 | tozasertib -0.013 | doramapimod -0.031 | bafetinib -0.036 | [2] -0.032 | nilotinib 0.028 | [3] -0.118 | dasatinib -0.018 | [4] -0.057 | [5] -0.139 | quisinostat 0.006 | tipifarnib -0.245 | [6] 0.055 | [7] -0.019 | [8] -0.003

TPST2 (UniProt O60704)
UniProt O60704, sequence (O60704 whole entry, looked up): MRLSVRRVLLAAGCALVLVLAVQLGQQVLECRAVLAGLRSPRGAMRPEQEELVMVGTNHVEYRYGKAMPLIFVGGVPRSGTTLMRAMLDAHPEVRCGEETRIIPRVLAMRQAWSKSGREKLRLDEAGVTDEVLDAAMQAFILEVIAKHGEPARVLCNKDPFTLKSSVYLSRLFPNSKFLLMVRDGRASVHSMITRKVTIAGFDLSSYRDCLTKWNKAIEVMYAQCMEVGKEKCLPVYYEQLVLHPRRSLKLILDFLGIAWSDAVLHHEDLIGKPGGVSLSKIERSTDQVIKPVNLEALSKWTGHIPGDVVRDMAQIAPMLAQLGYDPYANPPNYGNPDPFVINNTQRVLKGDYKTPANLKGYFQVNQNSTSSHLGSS
active: [1] -0.671
inactive: lapatinib 0.028 | pictilisib 0.621 | crizotinib -0.046 | duvelisib -0.029 | gandotinib 0.109 | tozasertib -0.043 | doramapimod 0.057 | bafetinib 0.022 | [2] 0.126 | nilotinib -0.02 | [3] -0.03 | dasatinib -0.007 | [4] 0.016 | [5] 0.008 | quisinostat -0.076 | tipifarnib -0.058 | [6] 0.064 | [7] -0.064 | [8] -0.087

TUBA4A (UniProt P68366)
inactive: lapatinib -0.02 | pictilisib 0.012 | crizotinib -0.048 | [1] -0.066 | duvelisib 0.034 | gandotinib 0.121 | tozasertib 0.011 | doramapimod 0.045 | bafetinib -0.028 | [2] 0.035 | nilotinib 0.036 | [3] -0.024 | dasatinib -0.09 | [4] -0.009 | [5] 0.02 | quisinostat -0.024 | tipifarnib -0.012 | [6] 0.034 | [7] 0.022 | [8] -0.003

TTK (UniProt P33981)
UniProt P33981, sequence (P33981 whole entry, looked up): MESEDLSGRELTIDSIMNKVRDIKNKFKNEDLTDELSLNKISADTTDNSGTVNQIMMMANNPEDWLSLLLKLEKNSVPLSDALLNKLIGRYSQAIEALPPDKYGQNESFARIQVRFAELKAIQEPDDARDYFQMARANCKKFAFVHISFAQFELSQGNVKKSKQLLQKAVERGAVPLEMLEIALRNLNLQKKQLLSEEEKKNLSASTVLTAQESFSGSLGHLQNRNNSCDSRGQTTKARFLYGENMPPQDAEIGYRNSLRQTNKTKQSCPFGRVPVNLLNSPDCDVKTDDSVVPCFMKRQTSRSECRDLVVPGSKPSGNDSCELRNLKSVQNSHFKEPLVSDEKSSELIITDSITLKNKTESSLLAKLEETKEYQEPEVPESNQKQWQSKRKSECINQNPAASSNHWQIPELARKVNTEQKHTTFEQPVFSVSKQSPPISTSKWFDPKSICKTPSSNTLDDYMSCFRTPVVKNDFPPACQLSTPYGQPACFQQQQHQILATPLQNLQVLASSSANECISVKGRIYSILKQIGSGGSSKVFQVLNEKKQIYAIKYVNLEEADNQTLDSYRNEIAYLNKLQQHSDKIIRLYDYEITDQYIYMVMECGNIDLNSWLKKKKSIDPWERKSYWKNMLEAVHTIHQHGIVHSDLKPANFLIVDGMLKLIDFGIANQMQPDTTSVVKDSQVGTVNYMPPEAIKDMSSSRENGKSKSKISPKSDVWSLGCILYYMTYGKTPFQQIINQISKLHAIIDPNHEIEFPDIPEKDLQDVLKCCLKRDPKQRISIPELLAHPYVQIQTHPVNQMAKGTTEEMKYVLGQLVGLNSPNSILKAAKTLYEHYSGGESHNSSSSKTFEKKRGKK
inactive: lapatinib 0.061 | pictilisib 0.142 | crizotinib -0.008 | [1] 0 | duvelisib -0.031 | gandotinib 0.058 | tozasertib -0.054 | doramapimod 0.143 | bafetinib -0.068 | [2] 0.024 | nilotinib 0.007 | [3] 0.236 | dasatinib -0.014 | [4] 0.185 | [5] 0.013 | quisinostat -0.062 | tipifarnib -0.147 | [6] 0.034 | [7] -0.001 | [8] -0.057

UBE4A isoform 2 (UniProt Q14139)
UniProt Q14139, sequence (Q14139 whole entry, looked up): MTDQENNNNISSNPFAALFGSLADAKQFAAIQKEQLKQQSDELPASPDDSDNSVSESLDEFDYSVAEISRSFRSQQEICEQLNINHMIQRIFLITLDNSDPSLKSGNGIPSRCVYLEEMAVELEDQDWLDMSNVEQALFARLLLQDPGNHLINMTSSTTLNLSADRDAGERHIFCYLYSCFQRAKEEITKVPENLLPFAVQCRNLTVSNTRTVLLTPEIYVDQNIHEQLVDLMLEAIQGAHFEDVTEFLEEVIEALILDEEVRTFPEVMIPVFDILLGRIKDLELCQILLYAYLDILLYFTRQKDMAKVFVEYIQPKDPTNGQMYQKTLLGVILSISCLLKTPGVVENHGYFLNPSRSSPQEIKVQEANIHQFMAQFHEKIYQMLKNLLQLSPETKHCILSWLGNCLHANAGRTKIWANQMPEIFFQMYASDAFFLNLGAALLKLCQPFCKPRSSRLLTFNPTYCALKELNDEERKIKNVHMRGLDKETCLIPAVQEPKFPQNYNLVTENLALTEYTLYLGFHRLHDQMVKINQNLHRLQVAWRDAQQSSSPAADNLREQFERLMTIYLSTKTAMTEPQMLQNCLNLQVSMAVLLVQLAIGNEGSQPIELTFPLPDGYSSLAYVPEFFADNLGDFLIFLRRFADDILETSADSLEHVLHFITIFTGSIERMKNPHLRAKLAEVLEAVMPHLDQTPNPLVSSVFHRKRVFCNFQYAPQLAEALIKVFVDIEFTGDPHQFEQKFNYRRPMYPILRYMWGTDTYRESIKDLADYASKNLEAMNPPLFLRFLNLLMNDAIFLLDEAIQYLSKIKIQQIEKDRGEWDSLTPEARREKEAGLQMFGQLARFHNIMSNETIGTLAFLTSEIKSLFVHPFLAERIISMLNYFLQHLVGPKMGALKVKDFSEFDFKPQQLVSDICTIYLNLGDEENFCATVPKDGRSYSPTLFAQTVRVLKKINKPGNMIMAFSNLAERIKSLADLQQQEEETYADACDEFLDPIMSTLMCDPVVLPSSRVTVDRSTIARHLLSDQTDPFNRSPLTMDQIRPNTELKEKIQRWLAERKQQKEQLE
inactive: lapatinib -0.019 | pictilisib -0.007 | crizotinib -0.059 | [1] -0.009 | duvelisib 0.016 | gandotinib -0.15 | tozasertib 0 | doramapimod 0.004 | bafetinib -0.054 | [2] 0.043 | nilotinib 0.023 | [3] -0.009 | dasatinib -0.075 | [4] -0.022 | [5] 0.026 | quisinostat -0.018 | tipifarnib -0.003 | [6] 0.054 | [7] 0.002 | [8] 0.017

TECR (UniProt Q9NZ01)
active: gandotinib -0.448
inactive: lapatinib -0.082 | pictilisib -0.032 | crizotinib -0.138 | [1] 0.011 | duvelisib -0.056 | tozasertib 0.056 | doramapimod -0.045 | bafetinib -0.049 | [2] 0.015 | nilotinib -0.06 | [3] 0.018 | dasatinib -0.062 | [4] -0.011 | [5] -0.043 | quisinostat -0.024 | tipifarnib -0.09 | [6] 0.041 | [7] -0.009 | [8] -0.047

TPM1 (UniProt H7BYY1)
inactive: lapatinib 0.028 | pictilisib 0.042 | crizotinib 0.096 | [1] 0.063 | duvelisib -0.004 | gandotinib -0.118 | tozasertib 0.012 | doramapimod -0.025 | bafetinib 0.026 | [2] -0.158 | nilotinib 0.014 | [3] -0.111 | dasatinib -0.023 | [4] 0.028 | [5] 0.02 | quisinostat 0.101 | tipifarnib 0.059 | [6] -0.017 | [7] 0.013 | [8] 0.033

TEX30 (UniProt Q5JUR7)
active: [1] -0.517
inactive: lapatinib -0.07 | pictilisib -0.122 | crizotinib -0.035 | duvelisib 0.102 | gandotinib 0.007 | tozasertib -0.003 | doramapimod 0.036 | bafetinib 0.066 | [2] 0.069 | nilotinib -0.036 | [3] 0.072 | dasatinib -0.109 | [4] 0.003 | [5] -0.004 | quisinostat 0.007 | tipifarnib 0 | [6] 0.046 | [7] -0.017 | [8] -0.052

TUBE1 (UniProt Q9UJT0)
inactive: lapatinib -0.008 | pictilisib -0.005 | crizotinib 0.095 | [1] 0.214 | duvelisib -0.01 | gandotinib -0.076 | tozasertib 0.054 | doramapimod -0.034 | bafetinib -0.066 | [2] -0.029 | nilotinib 0.036 | [3] -0.051 | dasatinib 0.017 | [4] -0.046 | [5] -0.028 | quisinostat -0.037 | tipifarnib 0.029 | [6] 0.064 | [7] 0.007 | [8] 0.025

TRIM11 (UniProt Q96F44)
inactive: lapatinib 0.013 | pictilisib -0.006 | crizotinib -0.029 | [1] -0.006 | duvelisib -0.016 | gandotinib -0.03 | tozasertib -0.006 | doramapimod 0.015 | bafetinib 0.029 | [2] -0.003 | nilotinib -0.019 | [3] 0.053 | dasatinib -0.021 | [4] 0.055 | [5] 0.023 | quisinostat -0.104 | tipifarnib -0.015 | [6] -0.019 | [7] -0.004 | [8] -0.023

TPP2 (UniProt P29144)
UniProt P29144, sequence (P29144 whole entry, looked up): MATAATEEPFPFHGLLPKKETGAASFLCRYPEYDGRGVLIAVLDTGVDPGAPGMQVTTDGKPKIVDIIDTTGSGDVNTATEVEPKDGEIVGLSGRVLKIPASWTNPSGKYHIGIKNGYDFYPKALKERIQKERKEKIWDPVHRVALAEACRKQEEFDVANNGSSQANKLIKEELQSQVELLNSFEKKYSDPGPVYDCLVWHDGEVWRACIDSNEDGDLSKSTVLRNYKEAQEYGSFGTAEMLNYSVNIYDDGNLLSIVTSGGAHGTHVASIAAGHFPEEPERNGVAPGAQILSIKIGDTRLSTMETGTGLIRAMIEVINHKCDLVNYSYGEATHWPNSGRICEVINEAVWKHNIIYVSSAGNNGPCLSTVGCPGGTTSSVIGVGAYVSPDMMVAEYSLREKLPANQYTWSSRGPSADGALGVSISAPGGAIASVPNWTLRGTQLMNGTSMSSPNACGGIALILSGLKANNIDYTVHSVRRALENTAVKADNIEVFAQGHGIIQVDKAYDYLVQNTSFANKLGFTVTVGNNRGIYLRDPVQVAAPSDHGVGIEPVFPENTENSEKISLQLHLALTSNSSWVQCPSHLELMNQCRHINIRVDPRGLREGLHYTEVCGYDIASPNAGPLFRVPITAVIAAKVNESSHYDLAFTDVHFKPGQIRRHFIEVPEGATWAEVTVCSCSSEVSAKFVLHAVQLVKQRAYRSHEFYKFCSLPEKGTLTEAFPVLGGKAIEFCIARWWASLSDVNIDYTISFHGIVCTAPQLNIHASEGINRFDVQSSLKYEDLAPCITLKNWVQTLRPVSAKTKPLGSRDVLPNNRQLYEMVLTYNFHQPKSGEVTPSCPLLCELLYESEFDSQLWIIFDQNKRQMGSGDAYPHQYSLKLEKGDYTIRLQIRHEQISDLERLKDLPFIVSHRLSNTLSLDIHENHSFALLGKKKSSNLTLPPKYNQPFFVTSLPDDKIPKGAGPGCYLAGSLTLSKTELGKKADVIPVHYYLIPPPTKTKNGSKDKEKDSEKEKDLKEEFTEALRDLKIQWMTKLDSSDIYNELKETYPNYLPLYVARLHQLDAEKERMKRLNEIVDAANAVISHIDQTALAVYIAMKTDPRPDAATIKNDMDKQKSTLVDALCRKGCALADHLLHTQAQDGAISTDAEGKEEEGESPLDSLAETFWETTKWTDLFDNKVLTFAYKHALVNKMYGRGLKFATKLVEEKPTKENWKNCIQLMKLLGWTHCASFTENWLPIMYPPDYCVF
inactive: lapatinib -0.007 | pictilisib 0.014 | crizotinib -0.009 | [1] 0.035 | duvelisib 0.011 | gandotinib -0.011 | tozasertib -0.009 | doramapimod 0.007 | bafetinib -0.008 | [2] -0.011 | nilotinib 0.013 | [3] -0.005 | dasatinib -0.005 | [4] -0.02 | [5] 0.019 | quisinostat 0.01 | tipifarnib 0.006 | [6] 0.013 | [7] 0 | [8] 0.003

TRIP12 isoform 2 (UniProt Q14669)
inactive: lapatinib -0.109 | pictilisib 0.016 | crizotinib -0.029 | [1] -0.012 | duvelisib 0.05 | gandotinib -0.042 | tozasertib 0.024 | doramapimod -0.006 | bafetinib -0.06 | [2] 0.06 | nilotinib -0.019 | [3] 0.011 | dasatinib 0.003 | [4] 0.001 | [5] 0.039 | quisinostat -0.065 | tipifarnib -0.017 | [6] 0.057 | [7] 0.016 | [8] 0.003

TLE3 isoform 4 (UniProt Q04726)
inactive: lapatinib -0.01 | pictilisib 0.008 | crizotinib 0.003 | [1] 0.004 | duvelisib -0.015 | gandotinib 0 | tozasertib -0.029 | doramapimod -0.016 | bafetinib 0.1 | [2] -0.048 | nilotinib 0.011 | [3] 0.053 | dasatinib -0.002 | [4] 0.001 | [5] -0.038 | quisinostat 0.008 | tipifarnib -0.003 | [6] 0.012 | [7] 0.001 | [8] -0.003

TUBB (UniProt P07437)
UniProt P07437, sequence (P07437 whole entry, looked up): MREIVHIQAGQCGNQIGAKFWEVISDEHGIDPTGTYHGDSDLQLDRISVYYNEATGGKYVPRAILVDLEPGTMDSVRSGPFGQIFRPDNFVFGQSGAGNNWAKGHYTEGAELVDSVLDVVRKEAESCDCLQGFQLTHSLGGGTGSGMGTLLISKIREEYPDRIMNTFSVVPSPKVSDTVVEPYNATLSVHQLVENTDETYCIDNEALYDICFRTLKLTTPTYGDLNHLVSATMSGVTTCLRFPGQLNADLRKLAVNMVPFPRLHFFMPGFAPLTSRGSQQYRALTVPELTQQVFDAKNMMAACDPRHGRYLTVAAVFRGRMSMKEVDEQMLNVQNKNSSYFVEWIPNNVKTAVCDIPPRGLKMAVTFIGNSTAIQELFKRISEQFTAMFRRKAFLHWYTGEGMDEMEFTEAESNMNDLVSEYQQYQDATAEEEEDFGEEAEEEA
inactive: lapatinib -0.035 | pictilisib -0.002 | crizotinib -0.043 | [1] -0.005 | duvelisib 0.008 | gandotinib 0.065 | tozasertib -0.022 | doramapimod -0.047 | bafetinib 0.024 | [2] -0.01 | nilotinib 0.067 | [3] 0.016 | dasatinib -0.043 | [4] -0.001 | [5] -0.011 | quisinostat 0.004 | tipifarnib 0.022 | [6] 0.048 | [7] -0.022 | [8] -0.003

TYMS (UniProt P04818)
UniProt P04818, sequence (P04818 whole entry, looked up): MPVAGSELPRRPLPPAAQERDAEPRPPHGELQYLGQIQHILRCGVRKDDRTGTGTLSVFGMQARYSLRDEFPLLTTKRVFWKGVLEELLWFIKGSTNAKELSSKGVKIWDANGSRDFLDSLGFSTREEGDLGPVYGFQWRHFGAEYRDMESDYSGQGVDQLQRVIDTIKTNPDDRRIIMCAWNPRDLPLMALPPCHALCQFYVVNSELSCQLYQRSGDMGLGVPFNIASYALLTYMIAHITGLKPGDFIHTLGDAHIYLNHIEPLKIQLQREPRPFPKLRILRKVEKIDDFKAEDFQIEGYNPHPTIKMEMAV
inactive: lapatinib -0.007 | pictilisib -0.017 | crizotinib 0.002 | [1] 0.003 | duvelisib 0.018 | gandotinib 0.058 | tozasertib 0.011 | doramapimod -0.019 | bafetinib -0.005 | [2] -0.017 | nilotinib 0.012 | [3] -0.032 | dasatinib -0.023 | [4] -0.015 | [5] 0.01 | quisinostat -0.001 | tipifarnib -0.02 | [6] 0.034 | [7] 0.015 | [8] -0.032
